Source: PubChem BioAssay
For some assays here: Entries with a potency or affinity are not part of this list. Calls of active or inactive are those of the source. Unless noted, no rule for the calls is given here.

What was measured:
[1] = antimalarial activity against Dd2 strain (AID 2302;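 active = growth inhibition above 50% at the single 2 µM test dose, taken to imply half-maximal potency below 2 µM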;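 also: 0% = DMSO untreated growth and 100% = chloroquine plus artemisinin killed control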); conditions: P. falciparum Dd2 in RBCs, LDH growth readout, 72 h; at 2 µM; stronger effect = higher value
[2] = human hepatoma cell viability loss – ATP luminescence, cytotoxicity control for P. falciparum antimalarial project, primary screen (AID 2303;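 active = inhibition above 50%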;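 also: 0% = DMSO wells and 100% = digitonin-killed cells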); conditions: HepG2 viability, 24-48 h, at 10 µM, stronger effect = higher value
[3] = molecular target: L-lactate dehydrogenase (Plasmodium falciparum (isolate CDC / Honduras)) (UniProt Q27743); assay: PfLDH activity inhibition – cell lysate, 3D7 strain, counter-screen for P. falciparum growth inhibition project (AID 2304);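 also: 0% = vehicle and 100% = reference inhibitor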; conditions: P. falciparum 3D7 crude extract, LDH APAD/NBT absorbance; at 2 µM; stronger effect = higher value
[4] = inhibition of 3D7 malaria parasite growth – strain 3D7 (AID 2306);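 also: 0% = DMSO wells and 100% = chloroquine plus artemisinin control wells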; conditions: P. falciparum 3D7 erythrocytic growth, LDH absorbance, 72 h; at 2 µM; stronger effect = higher value
[5] = molecular target: Calcium-dependent protein kinase 1 (Plasmodium falciparum (isolate 3D7)) (UniProt P62344); assay: PfCDPK1 kinase inhibitors, biochemical, TCAMS library (AID 1159585; cut-off not given, nearly all actives have IC50 up to about 0.98 µM;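 also: inhibitors leave more ATP so luminescence rises with inhibition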); conditions: recombinant PfCDPK1, Kinase-Glo ATP depletion luminescence
[6] = molecular target: Plasmodium falciparum protein kinase 6 (PK6, PF3D7_1337100) (UniProt Q8IDW1); assay: PfPK6 kinase inhibitors, biochemical, TCAMS library (AID 1159586); conditions: recombinant PfPK6, Kinase-Glo ATP depletion luminescence
[7] = molecular target: Protein kinase 7 (PK7), Plasmodium falciparum 3D7 (PF3D7_0213400) (UniProt Q7YTF7); assay: inhibition of Plasmodium PK7 catalytic activity – biochemical, TCAMS antimalarial set, Kinase-Glo luminescence (AID 1159587); conditions: recombinant PfPK7, Kinase-Glo ATP depletion luminescence
[8] = molecular target: Calcium-dependent protein kinase 4 (Plasmodium falciparum (isolate 3D7)) (UniProt Q8IBS5); assay: PfCDPK4 kinase inhibitors, biochemical, TCAMS library (AID 1159588; cut-off not given, nearly all actives have IC50 up to about 0.91 µM); conditions: recombinant PfCDPK4, Kinase-Glo ATP depletion luminescence
Chain of Calcium-dependent protein kinase 4 (Plasmodium falciparum (isolate 3D7)) (Q8IBS5 whole entry, looked up): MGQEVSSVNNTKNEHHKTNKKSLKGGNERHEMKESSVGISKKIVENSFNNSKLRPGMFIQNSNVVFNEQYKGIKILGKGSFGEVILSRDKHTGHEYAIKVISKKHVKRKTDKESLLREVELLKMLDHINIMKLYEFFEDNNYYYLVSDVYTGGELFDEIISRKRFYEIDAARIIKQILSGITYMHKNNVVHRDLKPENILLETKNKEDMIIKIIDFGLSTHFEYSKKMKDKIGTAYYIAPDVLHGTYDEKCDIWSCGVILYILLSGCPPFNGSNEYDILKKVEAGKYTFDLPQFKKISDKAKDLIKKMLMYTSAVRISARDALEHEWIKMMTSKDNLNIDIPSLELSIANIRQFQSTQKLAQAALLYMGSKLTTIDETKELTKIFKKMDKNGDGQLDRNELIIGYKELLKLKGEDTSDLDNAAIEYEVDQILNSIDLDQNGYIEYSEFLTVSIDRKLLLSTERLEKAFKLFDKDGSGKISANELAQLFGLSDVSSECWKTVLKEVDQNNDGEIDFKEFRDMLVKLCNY

Chain of Calcium-dependent protein kinase 1 (Plasmodium falciparum (isolate 3D7)) (P62344 whole entry, looked up): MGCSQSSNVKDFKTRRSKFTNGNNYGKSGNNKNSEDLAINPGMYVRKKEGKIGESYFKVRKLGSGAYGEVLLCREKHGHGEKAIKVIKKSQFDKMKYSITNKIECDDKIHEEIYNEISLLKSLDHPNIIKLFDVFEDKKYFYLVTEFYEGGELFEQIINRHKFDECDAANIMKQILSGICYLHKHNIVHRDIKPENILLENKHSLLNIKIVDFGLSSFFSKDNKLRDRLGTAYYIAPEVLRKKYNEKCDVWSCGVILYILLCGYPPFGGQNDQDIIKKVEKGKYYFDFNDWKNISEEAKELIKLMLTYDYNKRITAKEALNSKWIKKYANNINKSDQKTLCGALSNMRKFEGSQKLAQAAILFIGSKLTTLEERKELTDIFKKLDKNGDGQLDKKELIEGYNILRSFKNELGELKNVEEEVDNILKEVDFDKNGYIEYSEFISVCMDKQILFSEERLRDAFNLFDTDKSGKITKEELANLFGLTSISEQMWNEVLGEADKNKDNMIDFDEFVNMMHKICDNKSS
Chain of Plasmodium falciparum protein kinase 6 (PK6, PF3D7_1337100) (Q8IDW1 1-305): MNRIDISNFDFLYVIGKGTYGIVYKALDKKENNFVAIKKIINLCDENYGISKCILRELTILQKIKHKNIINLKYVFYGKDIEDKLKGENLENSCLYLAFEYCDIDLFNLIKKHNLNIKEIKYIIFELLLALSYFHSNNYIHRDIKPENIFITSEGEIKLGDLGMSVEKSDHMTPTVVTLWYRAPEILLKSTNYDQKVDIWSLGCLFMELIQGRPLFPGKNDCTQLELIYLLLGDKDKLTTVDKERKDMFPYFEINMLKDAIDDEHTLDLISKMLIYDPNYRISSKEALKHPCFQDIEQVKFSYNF
Chain of L-lactate dehydrogenase (Plasmodium falciparum (isolate CDC / Honduras)) (Q27743 whole entry, looked up): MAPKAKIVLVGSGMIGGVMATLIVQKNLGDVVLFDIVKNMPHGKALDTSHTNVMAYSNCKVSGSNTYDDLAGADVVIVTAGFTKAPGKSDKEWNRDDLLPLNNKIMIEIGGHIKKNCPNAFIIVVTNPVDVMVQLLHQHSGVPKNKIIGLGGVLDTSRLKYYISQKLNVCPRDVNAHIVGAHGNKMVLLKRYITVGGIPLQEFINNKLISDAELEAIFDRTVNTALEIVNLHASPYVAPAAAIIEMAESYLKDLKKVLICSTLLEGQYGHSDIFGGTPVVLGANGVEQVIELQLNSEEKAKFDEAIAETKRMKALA
Chain of Protein kinase 7 (PK7), Plasmodium falciparum 3D7 (PF3D7_0213400) (Q7YTF7 1-343): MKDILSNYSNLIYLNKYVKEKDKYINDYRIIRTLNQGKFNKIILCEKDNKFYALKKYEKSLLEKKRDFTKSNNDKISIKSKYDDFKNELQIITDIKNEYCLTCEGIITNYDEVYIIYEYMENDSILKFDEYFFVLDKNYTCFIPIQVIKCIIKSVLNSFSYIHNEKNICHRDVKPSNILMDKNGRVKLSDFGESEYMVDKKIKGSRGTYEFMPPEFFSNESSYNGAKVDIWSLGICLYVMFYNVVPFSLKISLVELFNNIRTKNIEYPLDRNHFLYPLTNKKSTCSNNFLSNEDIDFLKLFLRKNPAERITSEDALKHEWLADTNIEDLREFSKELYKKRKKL

Cc1cccc2[nH]c(-c3cccc(-c4ccc(NC(=O)Cc5cnc[nH]5)cc4)c3)nc12
active: growth inhibition [1] 93% | growth inhibition [4] 101%
inactive: inhibition [2] 4% | inhibition [3] -3% | outcome [5] | outcome [6] | outcome [7] | outcome [8]

CC(C)c1sc(N2CCN(C)CC2)nc1C(=O)Nc1cccc2c1CCCC2
inactive: inhibition [2] 3% | inhibition [3] -1% | outcome [5] | outcome [6] | outcome [7] | outcome [8]
active: growth inhibition [1] 50% | growth inhibition [4] 98%

O=C(Nc1ccc(OC2CCN(Cc3ccsc3)C2)c(Cl)c1)c1cccs1 (stereo not given)
inactive: inhibition [2] -1% | inhibition [3] -5% | outcome [5] | outcome [6] | outcome [7] | outcome [8]
active: growth inhibition [1] 87% | growth inhibition [4] 91%

CC1(C)N=C(N)N=C(N)N1OCC1COc2ccccc2O1 (stereo not given)
active: growth inhibition [1] 66% | inhibition [2] 56% | growth inhibition [4] 96%
inactive: inhibition [3] -1% | outcome [5] | outcome [6] | outcome [7] | outcome [8]

COc1cccc(OC)c1C(=O)Nc1cccc(-c2nn3ccccc3c2-c2ccnc(Nc3cccc(F)c3)n2)c1
active: growth inhibition [4] 95%
inactive: growth inhibition [1] 38% | inhibition [2] 3% | inhibition [3] 8% | outcome [5] | outcome [6] | outcome [7] | outcome [8]

NC1CCN(Cc2cccc(-c3ccc(-c4nc5ccc(F)cc5[nH]4)cc3)c2)C1 (stereo not given)
inactive: inhibition [2] 24% | inhibition [3] -1% | outcome [5] | outcome [6] | outcome [7] | outcome [8]
active: growth inhibition [1] 99% | growth inhibition [4] 99%

Cc1cc(C2CCN(CCCCNC(=O)c3ccc(-c4ccc(C(F)(F)F)cc4)cc3)CC2)c(C)cc1OCC(N)=O
inactive: growth inhibition [1] 44% | inhibition [2] 34% | inhibition [3] -7% | outcome [5] | outcome [6] | outcome [7] | outcome [8]
active: growth inhibition [4] 91%

Cn1ccc(-c2cccc(Nc3ccnc4cc(-c5nccs5)ccc34)c2)n1
active: growth inhibition [1] 94% | growth inhibition [4] 101%
inactive: inhibition [2] 39% | inhibition [3] -1% | outcome [5] | outcome [6] | outcome [7] | outcome [8]

COc1ccc(NC(=O)CSc2nc(-c3ccccc3Cl)ns2)cc1
inactive: inhibition [2] 11% | inhibition [3] 0% | outcome [5] | outcome [6] | outcome [7] | outcome [8]
active: growth inhibition [1] 75% | growth inhibition [4] 96%

Cc1cc(N[C@@H](Cc2ccccc2)C(=O)NCCCOC(C)C)nc(NCC2CCCCC2)n1
inactive: growth inhibition [1] 25% | inhibition [2] 17% | inhibition [3] -4% | outcome [5] | outcome [6] | outcome [7] | outcome [8]
active: growth inhibition [4] 94%

CCCNCc1ccc(-c2ccc(CN(CC3CCCO3)C(=O)C3CC(=O)c4ccccc43)cc2)nc1 (stereo not given)
inactive: inhibition [2] 0% | inhibition [3] 3% | outcome [5] | outcome [6] | outcome [7] | outcome [8]
active: growth inhibition [1] 65% | growth inhibition [4] 101%

CC(NC(C)c1cccc(Cl)c1)C(=O)Nc1cc(C(F)(F)F)ccc1N1CCOCC1 (stereo not given)
inactive: growth inhibition [1] 33% | inhibition [2] 30% | inhibition [3] 1% | outcome [5] | outcome [6] | outcome [7] | outcome [8]
active: growth inhibition [4] 89%

CCCCN=C(N)c1ccc(OCCCCCOc2ccc(C(N)=NCCCC)cc2)cc1
inactive: inhibition [2] 19% | inhibition [3] -4% | outcome [5] | outcome [6] | outcome [7] | outcome [8]
active: growth inhibition [1] 99% | growth inhibition [4] 99%

CN(C)CCCNc1ccnc2cc(Cl)ccc12
active: growth inhibition [1] 100% | growth inhibition [4] 100%
inactive: inhibition [2] 10% | inhibition [3] 4% | outcome [5] | outcome [6] | outcome [7] | outcome [8]

O=C(Nc1ccc(CCNC2=NCCN2)cc1)Nc1ccc(CCNC2=NCCN2)cc1
active: growth inhibition [1] 66% | growth inhibition [4] 90%
inactive: inhibition [2] 6% | inhibition [3] 4% | outcome [5] | outcome [6] | outcome [7] | outcome [8]

O=C(Nc1cccc(-c2cccc(-c3nc4ccc(F)cc4[nH]3)c2)c1)Nc1ccc2c(c1)OCO2
inactive: growth inhibition [1] 49% | inhibition [2] 30% | inhibition [3] -4% | outcome [5] | outcome [6] | outcome [7] | outcome [8]
active: growth inhibition [4] 101%

Cc1cnc(C(=O)Nc2cccc(-c3ccc(-c4nc5ccc(C(F)(F)F)cc5[nH]4)s3)c2)cn1
active: growth inhibition [4] 86%
inactive: growth inhibition [1] 14% | inhibition [2] 35% | inhibition [3] -7% | outcome [5] | outcome [6] | outcome [7] | outcome [8]

COc1cc(Cl)c(C)cc1N(Cc1ccccc1-c1ccccc1)S(=O)(=O)c1ccc(C(F)(F)F)cc1
active: growth inhibition [1] 62% | growth inhibition [4] 90%
inactive: inhibition [2] 23% | inhibition [3] -2% | outcome [5] | outcome [6] | outcome [7] | outcome [8]

CC(C)Nc1nc(NCCc2cnc[nH]2)nc(NCc2cccc3ccccc23)n1
inactive: growth inhibition [1] 0% | inhibition [2] 4% | inhibition [3] 2% | outcome [5] | outcome [6] | outcome [7] | outcome [8]
active: growth inhibition [4] 90%

Cc1cc(N2CCCN(C)CC2)nc(Nc2ccc(Br)cc2)n1
inactive: growth inhibition [1] 14% | inhibition [2] 8% | inhibition [3] 7% | outcome [5] | outcome [6] | outcome [7] | outcome [8]
active: growth inhibition [4] 94%

COc1ccc(CNCCc2cccs2)cc1-c1ccc(S(=O)(=O)NCCN2CCCC2)cc1
active: growth inhibition [4] 99%
inactive: growth inhibition [1] 30% | inhibition [2] 30% | inhibition [3] 4% | outcome [5] | outcome [6] | outcome [7] | outcome [8]

Cc1ccc(O)cc1Nc1ccnc2cc(-c3csc(CNCCN4CCOCC4)n3)ccc12
inactive: inhibition [2] 6% | inhibition [3] -3% | outcome [5] | outcome [6] | outcome [7] | outcome [8]
active: growth inhibition [1] 99% | growth inhibition [4] 101%

COc1ccc2ncc(F)c(CCN3C[C@H](CNCc4ccccc4)[C@H](O)C3)c2n1
active: growth inhibition [4] 89%
inactive: growth inhibition [1] 22% | inhibition [2] 19% | inhibition [3] 8% | outcome [5] | outcome [6] | outcome [7] | outcome [8]

CC(C)Nc1cc(C(=O)N[C@@H](Cc2ccccc2)[C@H](O)CNC2CCCCC2)cc(N2CCCCS2(=O)=O)c1
inactive: inhibition [2] 9% | inhibition [3] 4% | outcome [5] | outcome [6] | outcome [7] | outcome [8]
active: growth inhibition [1] 98% | growth inhibition [4] 98%

CO/C(=C\C=C\c1cc2cc(Cl)c(Cl)cc2[nH]1)C(=O)NCCCN1CCN(c2cccc(CCO)c2)CC1
inactive: growth inhibition [1] 32% | inhibition [3] -1% | outcome [5] | outcome [6] | outcome [7] | outcome [8]
active: inhibition [2] 61% | growth inhibition [4] 101%

O=C(Nc1ccccc1N1CCOCC1)c1ncoc1-c1ccccc1C(F)(F)F
active: growth inhibition [1] 60% | growth inhibition [4] 89%
inactive: inhibition [2] -2% | inhibition [3] 7% | outcome [5] | outcome [6] | outcome [7] | outcome [8]

COc1ccc(-c2cncc3ccc(C(=O)NCc4ccncc4)nc23)cc1
inactive: inhibition [2] 25% | inhibition [3] 0% | outcome [5] | outcome [6] | outcome [7] | outcome [8]
active: growth inhibition [1] 98% | growth inhibition [4] 100%

NC1=NC2(CCCCC2)N(OCCCOc2cccc3ccccc23)C(N)=N1
active: growth inhibition [1] 96% | inhibition [2] 67% | growth inhibition [4] 95%
inactive: inhibition [3] -2% | outcome [5] | outcome [6] | outcome [7] | outcome [8]

CC(=O)N[C@H](C(=O)Nc1ccc(-c2cccc(-c3nc4c(C)cccc4[nH]3)c2)cc1)C(C)C
inactive: growth inhibition [1] 10% | inhibition [2] 9% | inhibition [3] 2% | outcome [5] | outcome [6] | outcome [7] | outcome [8]
active: growth inhibition [4] 89%

CCCOc1ccc(NC(=O)c2cccs2)cc1Cl
active: growth inhibition [1] 86% | growth inhibition [4] 88%
inactive: inhibition [2] 1% | inhibition [3] -4% | outcome [5] | outcome [6] | outcome [7] | outcome [8]

CCCCCCCc1c(C)[nH]c2cc(OC)ccc2c1=O
inactive: inhibition [2] 5% | inhibition [3] -5% | outcome [5] | outcome [6] | outcome [7] | outcome [8]
active: growth inhibition [1] 98% | growth inhibition [4] 99%

Nc1c2c(nc3ccc(NC(=O)CCCc4ccccc4)cc13)CCCC2
active: inhibition [2] 73% | growth inhibition [4] 101%
inactive: growth inhibition [1] 42% | inhibition [3] -1% | outcome [5] | outcome [6] | outcome [7] | outcome [8]

O=C(Nc1ccc(Cl)cc1)NC1CCN(CCCCCNC(=O)[C@@H]2C[C@H]2c2ccc(Cl)c(Cl)c2)CC1
inactive: growth inhibition [1] 18% | inhibition [3] 4% | outcome [5] | outcome [6] | outcome [7] | outcome [8]
active: inhibition [2] 51% | growth inhibition [4] 102%

COCCN1CCC(C(=O)NCC(C)(C)c2nc(-c3ccc(Br)c(O)c3)c(-c3ccncc3)[nH]2)CC1
active: growth inhibition [4] 99%
inactive: growth inhibition [1] 6% | inhibition [2] -12% | inhibition [3] 3% | outcome [5] | outcome [6] | outcome [7] | outcome [8]

CNC(=O)CSc1nnc(-c2ccc(C)cc2)c(-c2ccc(C)cc2)n1
active: growth inhibition [4] 94%
inactive: growth inhibition [1] 49% | inhibition [2] 2% | inhibition [3] -3% | outcome [5] | outcome [6] | outcome [7] | outcome [8]

NC(=O)C1CCN(Cc2cccc(-c3ccc(-c4nc5ccc(C(F)(F)F)cc5[nH]4)cc3)c2)CC1
active: growth inhibition [1] 94% | growth inhibition [4] 100%
inactive: inhibition [2] 7% | inhibition [3] 8% | outcome [5] | outcome [6] | outcome [7] | outcome [8]

COc1cc(-c2nc3ccc(N4CCN(C)CC4)cc3[nH]2)cc(OC)c1OC
inactive: growth inhibition [1] 15% | inhibition [2] 6% | inhibition [3] 0% | outcome [5] | outcome [6] | outcome [7] | outcome [8]
active: growth inhibition [4] 87%

Cc1ccc(NC(=O)c2cc([N+](=O)[O-])ccc2NCc2cccnc2)cc1Cl
inactive: inhibition [2] 9% | inhibition [3] -5% | outcome [5] | outcome [6] | outcome [7] | outcome [8]
active: growth inhibition [1] 58% | growth inhibition [4] 86%

CNCc1ccc(-c2ccc3ccnc(N)c3c2)cc1
inactive: inhibition [2] 46% | inhibition [3] 5% | outcome [5] | outcome [6] | outcome [7] | outcome [8]
active: growth inhibition [1] 98% | growth inhibition [4] 94%

O=C(Nc1ccc(N2CCCCC2)c(Cl)c1)c1ccco1
active: growth inhibition [1] 95% | growth inhibition [4] 96%
inactive: inhibition [2] -1% | inhibition [3] -6% | outcome [5] | outcome [6] | outcome [7] | outcome [8]
